The full list was thinned out, with the strongest signals kept by preference.
Columns and labels:
Assay in all cases: glycan array binding signal (z-score within array); higher = stronger binding
Details in all cases: glycan notation: IUPAC condensed, linker removed
Fuc(a1-2)Gal = target: Fuc(a1-2)Gal
In short: (§1)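 The Consortium for Functional Glycomics database supplied 3228 glycan arrays, of which those lacking an available protein sequence were dropped. The binding signal, a within-array Z-score, was averaged across arrays of the same protein sequence and across linkers. Negative scores can be read as non-binding.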

Fuc(a1-2)Gal(b1-3)GlcNAc = target: Fuc(a1-2)Gal(b1-3)GlcNAc
In short: as §1

[1] = target: Fuc(a1-2)Gal(b1-3)GlcNAc(b1-3)[Gal(b1-4)GlcNAc(b1-6)]Gal(b1-4)Glc
In short: as §1

[2] = target: Fuc(a1-2)Gal(b1-3)[Fuc(a1-4)]GlcNAc
In short: as §1

[3] = target: Fuc(a1-2)Gal(b1-4)Fuc(a1-3)]GlcNAc(b1-2)Man(a1-3)[Fuc(a1-2)Gal(b1-4)[Fuc(a1-3)]GlcNAc(b1-2)Man(a1-6)]Man(b1-4)GlcNAc(b1-4)GlcNAc
In short: as §1

[4] = target: Fuc(a1-2)Gal(b1-4)GlcNAc6S
In short: as §1

[5] = target: Fuc(a1-2)[Gal(a1-3)]Gal(b1-4)GlcNAc(b1-6)GalNAc
In short: as §1

[6] = target: Fuc(a1-2)[GalNAc(a1-3)]Gal(b1-3)GalNAc(b1-3)Gal(a1-4)Gal(b1-4)Glc
In short: as §1

[7] = target: Fuc(a1-2)[GalNAc(a1-3)]Gal(b1-3)GlcNAc(b1-6)GalNAc
In short: as §1

[8] = target: Gal(a1-3)[Gal(a1-4)]Gal(b1-4)GlcNAc
In short: as §1

[9] = target: Gal(b1-3)GlcNAc(a1-3)Gal(b1-4)GlcNAc
In short: as §1

Gal(b1-3)GlcNAc(b1-2)Man = target: Gal(b1-3)GlcNAc(b1-2)Man
In short: as §1

[10] = target: Gal(b1-3)[Fuc(a1-4)]GlcNAc(b1-2)Man
In short: as §1

[11] = target: Gal(b1-3)[Fuc(a1-4)]GlcNAc(b1-3)Gal(b1-3)[Fuc(a1-4)]GlcNAc
In short: as §1

[12] = target: Gal(b1-3)[Neu5Ac(b2-6)]GalNAc
In short: as §1

Gal(b1-4)GlcNAc = target: Gal(b1-4)GlcNAc
In short: as §1

[13] = target: Gal(b1-4)GlcNAc(b1-2)[Gal(b1-4)GlcNAc(b1-4)]Man(a1-3)[GlcNAc(b1-4)][Gal(b1-4)GlcNAc(b1-2)Man(a1-6)]Man(b1-4)GlcNAc(b1-4)GlcNAc
In short: as §1

[14] = target: Gal(b1-4)GlcNAc(b1-3)Gal(b1-4)GlcNAc(b1-2)Man(a1-3)[Gal(b1-4)GlcNAc(b1-3)Gal(b1-4)GlcNAc(b1-2)Man(a1-6)]Man(b1-4)GlcNAc(b1-4)GlcNAc
In short: as §1

[15] = target: Gal(b1-4)GlcNAc(b1-3)Gal(b1-4)GlcNAc(b1-3)Gal(b1-4)GlcNAc(b1-2)Man(a1-3)[Gal(b1-4)GlcNAc(b1-3)Gal(b1-4)GlcNAc(b1-3)Gal(b1-4)GlcNAc(b1-2)Man(a1-6)]Man(b1-4)GlcNAc(b1-4)GlcNAc
In short: as §1

[16] = target: GalNAc(b1-4)GlcNAc(b1-2)Man
In short: as §1

Glc(a1-6)Glc(a1-6)Glc = target: Glc(a1-6)Glc(a1-6)Glc
In short: as §1

[17] = target: GlcNAc(a1-4)Gal(b1-4)GalNAc
In short: as §1

[18] = target: GlcNAc(a1-4)Gal(b1-4)GlcNAc(b1-3)Gal(b1-4)GlcNAc
In short: as §1

[19] = target: GlcNAc(a1-6)Gal(b1-4)GlcNAc
In short: as §1

[20] = target: GlcNAc(b1-3)Gal(b1-4)GlcNAc(b1-3)Gal(b1-4)GlcNAc(b1-2)Man(a1-3)[GlcNAc(b1-3)Gal(b1-4)GlcNAc(b1-3)Gal(b1-4)GlcNAc(b1-2)Man(a1-6)]Man(b1-4)GlcNAc(b1-4)GlcNAc
In short: as §1

[21] = target: GlcNAc(b1-3)Gal(b1-4)GlcNAc(b1-3)Gal(b1-4)GlcNAc(b1-2)[GlcNAc(b1-3)Gal(b1-4)GlcNAc(b1-3)Gal(b1-4)GlcNAc(b1-6)]Man(a1-6)[GlcNAc(b1-3)Gal(b1-4)GlcNAc(b1-3)Gal(b1-4)GlcNAc(b1-2)Man(a1-3)]Man(b1-4)GlcNAc(b1-4)[Fuc(a1-6)]GlcNAc
In short: as §1

[22] = target: GlcNAc(b1-3)Gal(b1-4)GlcNAc(b1-3)Gal(b1-4)GlcNAc(b1-3)Gal(b1-4)GlcNAc(b1-2)[GlcNAc(b1-3)Gal(b1-4)GlcNAc(b1-3)Gal(b1-4)GlcNAc(b1-3)Gal(b1-4)GlcNAc(b1-6)]Man(a1-6)[GlcNAc(b1-3)Gal(b1-4)GlcNAc(b1-3)Gal(b1-4)GlcNAc(b1-3)Gal(b1-4)GlcNAc(b1-2)Man(a1-3)]Man(b1-4)GlcNAc(b1-4)[Fuc(a1-6)]GlcNAc
In short: as §1

[23] = target: GlcNAc(b1-4)GlcNAc(b1-4)GlcNAc
In short: as §1

[24] = target: GlcNAc6S(b1-3)Gal(b1-4)GlcNAc
In short: as §1

[25] = target: Man(a1-2)Man(a1-2)Man(a1-6)[Man(a1-3)]Man
In short: as §1

Man(a1-2)Man(a1-3)Man = target: Man(a1-2)Man(a1-3)Man
In short: as §1

[26] = target: Man(a1-2)Man(a1-6)[Man(a1-3)]Man(a1-6)[Man(a1-2)Man(a1-2)Man(a1-3)]Man
In short: as §1

[27] = target: Neu5Ac(a2-3)Gal(b1-3)GlcNAc(b1-2)Man
In short: as §1

[28] = target: Neu5Ac(a2-3)Gal(b1-3)GlcNAc(b1-2)Man(a1-3)[GlcNAc(b1-4)][Neu5Ac(a2-3)Gal(b1-3)GlcNAc(b1-2)Man(a1-6)]Man(b1-4)GlcNAc(b1-4)GlcNAc
In short: as §1

[29] = target: Neu5Ac(a2-3)Gal(b1-3)[Neu5Ac(a2-6)]GlcNAc(b1-3)[Fuc(a1-3)[Gal(b1-4)]GlcNAc(b1-6)]Gal(b1-4)Glc
In short: as §1

[30] = target: Neu5Ac(a2-3)Gal(b1-4)GlcNAc(b1-2)Man(a1-3)[GlcNAc(b1-4)][Neu5Ac(a2-3)Gal(b1-4)GlcNAc(b1-2)Man(a1-6)]Man(b1-4)GlcNAc(b1-4)GlcNAc
In short: as §1

[31] = target: Neu5Ac(a2-3)Gal(b1-4)GlcNAc(b1-3)Gal(b1-4)GlcNAc(b1-3)Gal(b1-4)GlcNAc(b1-2)Man(a1-3)[Neu5Ac(a2-3)Gal(b1-4)GlcNAc(b1-3)Gal(b1-4)GlcNAc(b1-3)Gal(b1-4)GlcNAc(b1-2)Man(a1-6)]GalNAc
In short: as §1

[32] = target: Neu5Ac(a2-3)Gal(b1-4)GlcNAc(b1-3)Gal(b1-4)GlcNAc(b1-6)[Gal(b1-3)]GalNAc
In short: as §1

[33] = target: Neu5Ac(a2-3)Gal(b1-4)GlcNAc(b1-6)GalNAc
In short: as §1

[34] = target: Neu5Ac(a2-3)Gal(b1-4)GlcNAc(b1-6)[Gal(b1-3)]GalNAc
In short: as §1

[35] = target: Neu5Ac(a2-3)[GalNAc(b1-4)]Gal(b1-4)GlcNAc
In short: as §1

[36] = target: Neu5Ac(a2-3)[Neu5Ac(a2-6)]GalNAc
In short: as §1

Neu5Ac(a2-6)Gal(b1-4)Glc = target: Neu5Ac(a2-6)Gal(b1-4)Glc
In short: as §1

[37] = target: Neu5Ac(a2-6)Gal(b1-4)GlcNAc(b1-2)Man(a1-3)[Neu5Ac(a2-6)Gal(b1-4)GlcNAc(b1-2)Man(a1-6)]Man(b1-4)GlcNAc(b1-4)[Fuc(a1-6)]GlcNAc
In short: as §1

[38] = target: Neu5Ac(a2-6)Gal(b1-4)GlcNAc(b1-2)Man(a1-6)[Man(a1-3)]Man(b1-4)GlcNAc(b1-4)GlcNAc
In short: as §1

[39] = target: Neu5Ac(a2-6)Gal(b1-4)GlcNAc(b1-2)[Neu5Ac(a2-6)Gal(b1-4)GlcNAc(b1-4)]Man(a1-3)[GlcNAc(b1-4)][Neu5Ac(a2-6)Gal(b1-4)GlcNAc(b1-2)[Neu5Ac(a2-6)Gal(b1-4)GlcNAc(b1-6)]Man(a1-6)]Man(b1-4)GlcNAc(b1-4)GlcNAc
In short: as §1

[40] = target: Neu5Ac(a2-6)Gal(b1-4)GlcNAc(b1-3)Gal(b1-3)GlcNAc
In short: as §1

[41] = target: Neu5Ac(a2-6)Gal(b1-4)GlcNAc(b1-3)Gal(b1-4)GlcNAc(b1-3)Gal(b1-4)GlcNAc(b1-2)Man(a1-3)[Neu5Ac(a2-6)Gal(b1-4)GlcNAc(b1-3)Gal(b1-4)GlcNAc(b1-3)Gal(b1-4)GlcNAc(b1-2)Man(a1-6)]GalNAc
In short: as §1

[42] = target: Neu5Gc(a2-3)Gal(b1-3)[Fuc(a1-4)]GlcNAc
In short: as §1

B1: Als3-N (Candida albicans) (protein)
chain: KTITGVFNSFNSLTWSNAATYNYKGPGTPTWNAVLGWSLDGTSASPGDTFTLNMPCVFKFTTSQTSVDLTAHGVKYATCQFQAGEEFMTFSTLTCTVSNTLTPSIKALGTVTLPLAFNVGGTGSSVDLEDSKCFTAGTNTVTFNDGGKKISINVDFERSNVDPKGYLTDSRVIPSLNKVSTLFVAPQCANGYTSGTMGFANTYGDVQIDCSNIHVGITKGLNDWNYPVSSESFSYTKTCSSNGIFITYKNVPAGYRPFVDAYISATDVNSYTLSYANEYTCAGGYWQRAPFTLRWTGYRNSDAGSNGIVIVATTRTVTDSTTAVTTLPFDPNRDKTKTIEILKPIPTTTITTSYVGVTTSYLTKTAPIGETATVIVDIPYHTTTTVTSKWTGTITSTTTHTNPTDSIDTVIVQVP
glycan array binding signal (z-score) (Fuc(a1-2)Gal): -0.276
glycan array binding signal (z-score) (Fuc(a1-2)Gal(b1-3)GlcNAc): -0.288
glycan array binding signal (z-score) [1]: -0.291
glycan array binding signal (z-score) [2]: -0.271
glycan array binding signal (z-score) [3]: 2.75
glycan array binding signal (z-score) [4]: -0.257
glycan array binding signal (z-score) [5]: -0.082
glycan array binding signal (z-score) [6]: -0.14
glycan array binding signal (z-score) [7]: -0.223
glycan array binding signal (z-score) [8]: -0.221
glycan array binding signal (z-score) [9]: 2.03
glycan array binding signal (z-score) (Gal(b1-3)GlcNAc(b1-2)Man): 0.065
glycan array binding signal (z-score) [10]: 0.115
glycan array binding signal (z-score) [11]: 2.42
glycan array binding signal (z-score) [12]: 0.915
glycan array binding signal (z-score) (Gal(b1-4)GlcNAc): -0.168
glycan array binding signal (z-score) [13]: -0.288
glycan array binding signal (z-score) [14]: 8.26
glycan array binding signal (z-score) [15]: 3.26
glycan array binding signal (z-score) [16]: 0.231
glycan array binding signal (z-score) (Glc(a1-6)Glc(a1-6)Glc): -0.244
glycan array binding signal (z-score) [17]: -0.081
glycan array binding signal (z-score) [18]: -0.232
glycan array binding signal (z-score) [19]: -0.233
glycan array binding signal (z-score) [20]: 3.11
glycan array binding signal (z-score) [21]: 2.36
glycan array binding signal (z-score) [22]: 3.08
glycan array binding signal (z-score) [23]: -0.099
glycan array binding signal (z-score) [24]: -0.1
glycan array binding signal (z-score) [25]: -0.257
glycan array binding signal (z-score) (Man(a1-2)Man(a1-3)Man): -0.226
glycan array binding signal (z-score) [26]: -0.361
glycan array binding signal (z-score) [27]: -0.29
glycan array binding signal (z-score) [28]: -0.11
glycan array binding signal (z-score) [29]: -0.237
glycan array binding signal (z-score) [30]: -0.08
glycan array binding signal (z-score) [31]: 4.72
glycan array binding signal (z-score) [32]: 0.08
glycan array binding signal (z-score) [33]: -0.202
glycan array binding signal (z-score) [34]: -0.233
glycan array binding signal (z-score) [35]: 2.21
glycan array binding signal (z-score) [36]: -0.049
glycan array binding signal (z-score) (Neu5Ac(a2-6)Gal(b1-4)Glc): -0.187
glycan array binding signal (z-score) [37]: -0.102
glycan array binding signal (z-score) [38]: -0.309
glycan array binding signal (z-score) [39]: -0.151
glycan array binding signal (z-score) [40]: -0.283
glycan array binding signal (z-score) [41]: 2.56
glycan array binding signal (z-score) [42]: -0.341
